# Experimental data published in PubChem BioAssay (NCATS).
# Inconclusive results are not listed. Where a call stands in place of a potency, no number is given. Calls of active or inactive are those of the source. The call rests on the fitted dose curve; in most records, active means well fitted inhibition curve with a large enough effect; inconclusive means small, poorly fitted or top-dose-only effect; inactive means no such curve, though single readings can be large or run the other way.
# Target: M-phase phosphoprotein 8 (Homo sapiens) (UniProt Q99549)
# Assay: qHTS Validation Assay for Inhibitors for MPP8 Chromodomain Interactions with Methylated Histone Tails (AID 488949);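 further: AlphaScreen signal from MPP8 chromodomain bound to biotinylated H3K9me3 peptide; top concentration of the series differs between compounds; nearly all actives have a fitted effect of over 55% in size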
# Conditions: AlphaScreen MPP8 binding to H3K9me3 peptide; series mostly up to 57.1 µM
# Procedure, shortened: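 MPP8 (50 nM) was preincubated with biotinylated H3(1-18)K9me3 peptide (50 nM) in PBS pH 7.4, 0.01% Tween-20 for 30 min at room temperature, then with compounds for 30 min; binding was detected by AlphaScreen.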
# M-phase phosphoprotein 8 (Homo sapiens), sequence (Q99549 whole entry, looked up): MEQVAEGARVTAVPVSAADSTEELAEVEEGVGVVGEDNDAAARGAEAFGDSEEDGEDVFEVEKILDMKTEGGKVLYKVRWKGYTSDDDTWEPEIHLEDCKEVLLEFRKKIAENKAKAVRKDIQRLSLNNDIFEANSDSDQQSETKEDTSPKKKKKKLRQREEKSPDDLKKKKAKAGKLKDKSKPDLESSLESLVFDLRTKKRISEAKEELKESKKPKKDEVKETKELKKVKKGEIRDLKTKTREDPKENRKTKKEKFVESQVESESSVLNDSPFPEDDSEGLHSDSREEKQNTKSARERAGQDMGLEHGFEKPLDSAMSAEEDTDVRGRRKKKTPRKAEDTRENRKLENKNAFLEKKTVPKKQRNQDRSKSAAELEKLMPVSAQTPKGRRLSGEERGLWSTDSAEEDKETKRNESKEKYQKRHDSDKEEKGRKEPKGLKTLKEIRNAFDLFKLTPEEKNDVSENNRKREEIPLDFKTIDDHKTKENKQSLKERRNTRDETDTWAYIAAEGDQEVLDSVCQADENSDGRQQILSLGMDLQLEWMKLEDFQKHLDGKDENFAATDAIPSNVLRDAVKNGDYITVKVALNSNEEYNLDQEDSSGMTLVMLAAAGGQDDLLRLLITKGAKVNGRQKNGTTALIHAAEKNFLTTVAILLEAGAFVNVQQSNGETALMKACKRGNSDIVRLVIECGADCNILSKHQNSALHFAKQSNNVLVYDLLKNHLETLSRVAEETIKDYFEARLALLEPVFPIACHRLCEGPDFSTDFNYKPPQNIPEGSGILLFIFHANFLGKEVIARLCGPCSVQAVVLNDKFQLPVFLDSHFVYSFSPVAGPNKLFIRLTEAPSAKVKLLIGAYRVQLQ
row,SMILES,Potency
1,CC(=O)NBr,inactive
2,CN1CCc2cccc(Cl)c2CC1,inactive
3,CN(C(=O)Cc1ccc(Cl)c(Cl)c1)C(CN1CCCC1)c1cccc(OCC(=O)O)c1 (centres undefined),inactive
4,C[C@@H]1O[C@H](C[N+](C)(C)C)CS1,inactive
5,CCCN(CCC)C1CCc2cccc(O)c2C1 (centres undefined),inactive
6,C[C@H](Cc1ccc2c(c1)OC(C(=O)O)(C(=O)O)O2)NC[C@H](O)c1cccc(Cl)c1,inactive
7,CC(Cc1ccc(OCC(=O)O)cc1)NCC(O)c1cccc(Cl)c1 (centres undefined),inactive
8,NCCc1ccc(S(=O)(=O)F)cc1,inactive
9,Clc1ccc(N2CC3CCC(C2)N3)nn1,inactive
10,NC(=O)c1cc(N2CC2)c([N+](=O)[O-])cc1[N+](=O)[O-],inactive
11,NC(Cc1ccc(N(CCCl)CCCl)cc1)C(=O)O (centres undefined),inactive
12,N[C@@H](CCl)C(=O)O,inactive
13,NC(N)=NOCC[C@H](N)C(=O)O,inactive

# Target: Chromobox protein homolog 1 (Homo sapiens) (UniProt P83916)
# Assay: qHTS Validation Assay for Inhibitors of HP1-beta Chromodomain Interactions with Methylated Histone Tails (AID 488953); further: nearly all actives have a fitted effect of over 50% in size; further: potency means the concentration at half of the fitted maximal effect
# Conditions: HP1-beta chromodomain / methylated histone peptide binding assay; series mostly up to 114 µM
# Procedure, shortened: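 AlphaScreen proximity signal from streptavidin donor and nickel chelate acceptor beads (final 10 ug/mL) after 30 min dark incubation. Compounds had 30 min at room temperature with preformed complex of 50 nM HP1-beta and 50 nM b-H3(1-18)K9me3 in PBS pH 7.4 with 0.01% Tween-20.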
# Chromobox protein homolog 1 (Homo sapiens), sequence (P83916 whole entry, looked up): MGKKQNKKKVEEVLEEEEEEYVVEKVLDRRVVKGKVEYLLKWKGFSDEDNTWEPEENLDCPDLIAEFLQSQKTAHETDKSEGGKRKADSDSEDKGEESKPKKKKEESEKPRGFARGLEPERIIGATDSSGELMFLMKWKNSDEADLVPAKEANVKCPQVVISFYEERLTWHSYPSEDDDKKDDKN
row,SMILES,Potency
1,C[N+]1(C)CCOC(O)(c2ccc(-c3ccc(C4(O)C[N+](C)(C)CCO4)cc3)cc2)C1 (centres undefined),inactive
2,COc1ccc2[nH]cc(CCN)c2c1,inactive
3,NC(CCCCCP(=O)(O)O)C(=O)O (centres undefined),inactive
4,CC(C)NP(=O)(NC(C)C)OP(=O)(NC(C)C)NC(C)C,inactive
5,C[C@]12Cc3cn4c(nc3C=C1CCC1C2CC[C@@]2(C)[C@H]1CC[C@@]2(O)C#N)nc1ccccc14 (some centres undefined),inactive
6,C[N+](C)(C)CCOC(=O)CBr,inactive
7,NC(C(=O)O)c1cc(=O)[nH]o1 (centres undefined),inactive
8,O=C(O)c1cc[c]([Hg][Cl])cc1,39.8 µM (active)
9,C[Se]C[C@H](N)C(=O)O,inactive
10,CO[C@H]1CC=C2CCN3CCC4=C(CC(=O)OC4)[C@]23C1,inactive
11,COc1ccc(CNC(=O)/C=C/c2ccc3[nH]cc(CCN(C)C)c3c2)cc1,inactive
12,COc1ccc(OC)c(C(O)C(C)N)c1 (centres undefined),inactive
13,CC12NC(Cc3ccccc31)c1ccccc12 (centres undefined),inactive
14,C=CCN1CC[C@]23c4c5ccc(O)c4O[C@H]2/C(=N/NC(=O)c2ccccc2)CC[C@@]3(O)[C@H]1C5,inactive
15,CC(=O)NBr,inactive
16,CN1CCc2cccc(Cl)c2CC1,inactive
17,CN(C(=O)Cc1ccc(Cl)c(Cl)c1)C(CN1CCCC1)c1cccc(OCC(=O)O)c1 (centres undefined),inactive
18,C[C@@H]1O[C@H](C[N+](C)(C)C)CS1,inactive
19,CCCN(CCC)C1CCc2cccc(O)c2C1 (centres undefined),inactive
20,C[C@H](Cc1ccc2c(c1)OC(C(=O)O)(C(=O)O)O2)NC[C@H](O)c1cccc(Cl)c1,inactive
21,CC(Cc1ccc(OCC(=O)O)cc1)NCC(O)c1cccc(Cl)c1 (centres undefined),inactive
22,NCCc1ccc(S(=O)(=O)F)cc1,inactive
23,Clc1ccc(N2CC3CCC(C2)N3)nn1,inactive
24,NC(=O)c1cc(N2CC2)c([N+](=O)[O-])cc1[N+](=O)[O-],inactive
25,O=S1(=O)N(CCN2CC=C(c3c[nH]c4cc(F)ccc34)CC2)c2cccc3c2N1CCC3,39.8 µM (active)
26,NC(Cc1ccc(N(CCCl)CCCl)cc1)C(=O)O (centres undefined),0.0067 µM (active)
